Results reported in the supplement of paper PMC8728848.
The full list was thinned out, with the strongest signals kept by preference.

Key:
Test in all cases: glycan array binding signal (z-score within array); higher = stronger binding
Settings in all cases: glycan notation: IUPAC condensed, linker removed
[1] = target: Fuc(a1-2)Gal(b1-3)GlcNAc(b1-2)Man(a1-3)[Fuc(a1-2)Gal(b1-3)GlcNAc(b1-2)Man(a1-6)]Man(b1-4)GlcNAc(b1-4)[Fuc(a1-6)]GlcNAc
Method in brief: (§1)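 Glycan array data came from 3228 arrays in the Consortium for Functional Glycomics database, and only arrays with an available protein sequence were kept. Glycan names were put into IUPAC-condensed notation, and columns mapping to the same glycan were averaged. The binding signal is a within-array Z-score, averaged across arrays of one protein sequence run at different concentrations or buffers and across linkers. A negative Z-score can be read as non-binding.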

[2] = target: Fuc(a1-2)Gal(b1-3)GlcNAc(b1-3)[Gal(b1-4)GlcNAc(b1-6)]Gal(b1-4)Glc
Method in brief: as §1

[3] = target: Fuc(a1-2)Gal(b1-4)GlcNAc(b1-3)GalNAc
Method in brief: as §1

[4] = target: Fuc(a1-2)Gal(b1-4)[Fuc(a1-3)]GlcNAc(b1-2)[Fuc(a1-2)Gal(b1-4)[Fuc(a1-3)]GlcNAc(b1-4)]Man(a1-3)[Fuc(a1-2)Gal(b1-4)[Fuc(a1-3)]GlcNAc(b1-2)Man(a1-6)]Man(b1-4)GlcNAc(b1-4)GlcNAc
Method in brief: as §1

[5] = target: Fuc(a1-2)[GalNAc(a1-3)]Gal(b1-4)Glc
Method in brief: as §1

[6] = target: Fuc(a1-2)[GalNAc(a1-3)]Gal(b1-4)[Fuc(a1-3)]GlcNAc(b1-3)GalNAc
Method in brief: as §1

[7] = target: Fuc(a1-3)[Gal(b1-4)]GlcNAc(b1-3)GalNAc
Method in brief: as §1

[8] = target: Gal(b1-3)GlcNAc(b1-3)Gal(b1-4)GlcNAc(b1-6)[Gal(b1-3)GlcNAc(b1-3)]Gal(b1-4)Glc
Method in brief: as §1

[9] = target: Gal(b1-4)GlcNAc(b1-6)Gal(b1-4)GlcNAc
Method in brief: as §1

[10] = target: GalNAc(b1-3)Gal
Method in brief: as §1

[11] = target: GalNAc(b1-4)Gal(b1-4)Glc
Method in brief: as §1

[12] = target: GalNAc(b1-6)GalNAc
Method in brief: as §1

[13] = target: GlcNAc(a1-4)Gal(b1-4)GlcNAc(b1-3)Gal(b1-4)[Fuc(a1-3)]GlcNAc(b1-3)Gal(b1-4)[Fuc(a1-3)]GlcNAc
Method in brief: as §1

[14] = target: GlcNAc(b1-3)Gal(b1-3)GalNAc
Method in brief: as §1

[15] = target: GlcNAc(b1-3)GalNAc
Method in brief: as §1

[16] = target: Kdn(a2-3)Gal(b1-4)Glc
Method in brief: as §1

[17] = target: Kdn(a2-6)Gal(b1-4)GlcNAc
Method in brief: as §1

[18] = target: Man(a1-2)Man(a1-2)Man(a1-6)[Man(a1-3)]Man
Method in brief: as §1

[19] = target: Man(a1-2)Man(a1-3)[Man(a1-2)Man(a1-6)]Man(a1-6)[Man(a1-2)Man(a1-2)Man(a1-3)]Man
Method in brief: as §1

[20] = target: Man(a1-2)Man(a1-3)[Man(a1-2)Man(a1-6)]Man(a1-6)[Man(a1-2)Man(a1-2)Man(a1-3)]Man(b1-4)GlcNAc(b1-4)GlcNAc
Method in brief: as §1

[21] = target: Man(a1-2)Man(a1-6)[Man(a1-3)]Man(a1-6)[Man(a1-2)Man(a1-2)Man(a1-3)]Man
Method in brief: as §1

[22] = target: Man(a1-2)Man(a1-6)[Man(a1-3)]Man(a1-6)[Man(a1-2)Man(a1-2)Man(a1-3)]Man(b1-4)GlcNAc(b1-4)GlcNAc
Method in brief: as §1

[23] = target: Man(a1-3)[Man(a1-6)]Man
Method in brief: as §1

[24] = target: Man(a1-3)[Man(a1-6)]Man(a1-6)[Man(a1-2)Man(a1-3)]Man(b1-4)GlcNAc(b1-4)GlcNAc
Method in brief: as §1

[25] = target: Man(a1-3)[Man(a1-6)]Man(a1-6)[Man(a1-3)]Man
Method in brief: as §1

[26] = target: Man(a1-3)[Man(a1-6)]Man(a1-6)[Man(a1-3)]Man(b1-4)GlcNAc(b1-4)GlcNAc
Method in brief: as §1

[27] = target: Neu5Ac(a2-3)Gal(b1-3)GalNAc(b1-3)Gal(a1-4)Gal(b1-4)Glc
Method in brief: as §1

[28] = target: Neu5Ac(a2-3)Gal(b1-3)GlcNAc
Method in brief: as §1

[29] = target: Neu5Ac(a2-3)Gal(b1-4)GlcNAc(b1-2)Man(a1-3)[GlcNAc(b1-2)Man(b1-4)GlcNAc(b1-2)Man(a1-6)]Man(b1-4)GlcNAc(b1-4)GlcNAc
Method in brief: as §1

[30] = target: Neu5Ac(a2-3)Gal(b1-4)GlcNAc(b1-6)[Neu5Ac(a2-3)Gal(b1-3)]GalNAc
Method in brief: as §1

[31] = target: Neu5Ac(a2-6)Gal(b1-4)GlcNAc(b1-2)Man(a1-3)Man(b1-4)GlcNAc(b1-4)GlcNAc
Method in brief: as §1

[32] = target: Neu5Ac(a2-6)GalNAc
Method in brief: as §1

[33] = target: Neu5Ac(a2-6)GalNAc(b1-4)GlcNAc
Method in brief: as §1

[34] = target: Neu5Ac(a2-8)Neu5Ac(a2-8)Neu5Ac
Method in brief: as §1

[35] = target: Neu5Ac(a2-8)Neu5Ac(a2-8)Neu5Ac(a2-8)Neu5Ac(a2-3)[GalNAc(b1-4)]Gal(b1-4)Glc
Method in brief: as §1

[36] = target: Neu5Ac(b2-6)Gal(b1-4)GlcNAc
Method in brief: as §1

[37] = target: Neu5Gc(a2-3)Gal(b1-4)GlcNAc
Method in brief: as §1

B1: RS2L (Ralstonia solanacearum), B5RXL5_RALSO (protein)
chain: MAQQGVFTLPANTSFGVTAFANAANTQTIQVLVDNVVKATFTGSGTSDKLLGSQVLNSGSGAIKIQVSVNGKPSDLVSNQTILANKLNFAMVGSEDGTDNDYNDGIAVLNWPLG
- glycan array binding signal (z-score) [1]: 0.443
- glycan array binding signal (z-score) [2]: -0.211
- glycan array binding signal (z-score) [3]: -0.205
- glycan array binding signal (z-score) [4]: -0.175
- glycan array binding signal (z-score) [5]: -0.244
- glycan array binding signal (z-score) [6]: -0.233
- glycan array binding signal (z-score) [7]: -0.24
- glycan array binding signal (z-score) [8]: -0.246
- glycan array binding signal (z-score) [9]: -0.255
- glycan array binding signal (z-score) [10]: -0.243
- glycan array binding signal (z-score) [11]: -0.247
- glycan array binding signal (z-score) [12]: -0.243
- glycan array binding signal (z-score) [13]: -0.12
- glycan array binding signal (z-score) [14]: -0.245
- glycan array binding signal (z-score) [15]: -0.249
- glycan array binding signal (z-score) [16]: -0.242
- glycan array binding signal (z-score) [17]: -0.251
- glycan array binding signal (z-score) [18]: 6.32
- glycan array binding signal (z-score) [19]: 6.92
- glycan array binding signal (z-score) [20]: 3.42
- glycan array binding signal (z-score) [21]: 5.7
- glycan array binding signal (z-score) [22]: 5.97
- glycan array binding signal (z-score) [23]: 7.32
- glycan array binding signal (z-score) [24]: 6.99
- glycan array binding signal (z-score) [25]: 5.11
- glycan array binding signal (z-score) [26]: 5.42
- glycan array binding signal (z-score) [27]: -0.25
- glycan array binding signal (z-score) [28]: -0.247
- glycan array binding signal (z-score) [29]: -0.245
- glycan array binding signal (z-score) [30]: -0.254
- glycan array binding signal (z-score) [31]: -0.245
- glycan array binding signal (z-score) [32]: -0.244
- glycan array binding signal (z-score) [33]: -0.242
- glycan array binding signal (z-score) [34]: -0.243
- glycan array binding signal (z-score) [35]: -0.22
- glycan array binding signal (z-score) [36]: -0.252
- glycan array binding signal (z-score) [37]: -0.242
